Laboratory results from PubChem BioAssay (NCATS).
Values joined by “and” are separate entries in the source; they are usually repeats but may differ in a detail not shown here. Identical values can stand only once. Results filed as inconclusive are left out. A number with no mark means an inactive call. Active and inactive are the calls of the source. Calls come from the whole dose curve; as a rule, active = well fitted inhibition curve with a large enough effect; inconclusive = small, poorly fitted or top-dose-only effect; inactive = no such curve, though single readings can be large or run the other way.
Potency is the fitted concentration of half-maximal effect.

Assay: qHTS Screen of the MIPE 4.0 Collection Against Ewings Sarcoma (EW8) (AID 1259255); note: nearly all actives have a fitted effect of over 35% in size;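 for viability: 100% = DMSO-treated cells and 0% = medium-only wells without cells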
Details: EW8 Ewing sarcoma viability, CellTiter-Glo, 48 h; series mostly up to 45.8 µM; viability: at the top concentration
How it was run: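 Dose series incubated 48 h with cells in RPMI plus 5% FBS, glutamine and penicillin/streptomycin; cell viability then quantified via CellTiter-Glo.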
With `CCOC(=O)N1CCC(=C2c3ccc(Cl)cc3CCc3cccnc32)CC1` the Potency was 26.4 µM (active).
With `Cc1cn[nH]c1` the Potency was 0.059 µM (active).
With `CN(C)c1ccc(C2Nc3ccc4ccccc4c3C3=C2C(=O)CC(C)(C)C3)cc1Br` (stereo not given) the “viability” value was 100%.
With `CC(=O)Oc1ccccc1C(=O)O` the Potency was 20.9 µM (active).
For `CC(C[N+](C)(C)C)OC(N)=O` (stereo not given), the “viability” value was 112%.
In the case of `N[C@@H]1CONC1=O`, the “viability” value is reported as 105%.
In the case of `CC(C=CC1=C(C)CCCC1(C)C)=CC=CC(C)=CC(=O)O`, the Potency is reported as 20.9 µM (active) and 9.35 µM (active).
In the case of `COCCNCCCn1c(C(=O)CF)c(-c2ccc(C)cc2)c2c(N)ncnc21`, the “viability” value is reported as 87.3%.
With `COc1ccc([C@@H]2CC(=O)c3c(O)cc(O[C@@H]4O[C@H](CO[C@@H]5O[C@@H](C)[C@H](O)[C@@H](O)[C@@H]5O)[C@@H](O)[C@H](O)[C@@H]4O)cc3O2)cc1O` the “viability” value was 112%.
In the case of `Cc1ccc(N(CC2=NCCN2)c2cccc(O)c2)cc1`, the “viability” value is reported as 95.4%.
For `NC(=O)c1cnccn1`, the “viability” value was 125%.
For `CCn1c(-c2nonc2N)nc2c(C#CC(C)(C)O)ncc(OC[C@H]3CCCNC3)c21`, the Potency was 23.5 µM (active).
With `CN[C@@H](C)C(=O)N[C@H]1CCCC[C@H]2CC[C@@H](C(=O)N[C@@H](c3ccccc3)c3cn(CCCCc4ccc(CCCCn5cc([C@@H](NC(=O)[C@@H]6CC[C@@H]7CCCC[C@H](NC(=O)[C@H](C)NC)C(=O)N76)c6ccccc6)nn5)cc4)nn3)N2C1=O` the Potency was 26.4 µM (active).
With `C1COC(NC(C2CC2)C2CC2)=N1` the “viability” value was 117%.
For `CCOc1ccc(Cc2cc([C@@H]3O[C@H](CO)[C@@H](O)[C@H](O)[C@@H]3O)ccc2Cl)cc1`, the “viability” value was 106%.
In the case of `Cc1ccc(NC(=O)c2cccc(C(C)(C)C#N)c2)cc1Nc1ccc2ncn(C)c(=O)c2c1`, the Potency is reported as 14.8 µM (active).
For `CN(C)c1ccc(Nc2nc(N)n(C(=O)c3c(F)cccc3F)n2)cc1`, the Potency was 0.132 µM (active).
With `NC[C@H](O)c1ccc(O)c(O)c1` the “viability” value was 109%.
With `NCCc1ccc(O)c(O)c1` the Potency was 16.6 µM (active).
With `OC(CCN1CCCCC1)(c1ccccc1)C1CC2C=CC1C2` (stereo not given) the “viability” value was 115%.
In the case of `Nc1ccc(S(=O)(=O)Nc2ccnn2-c2ccccc2)cc1`, the “viability” value is reported as 94.2%.
With `COc1ccc(-c2ccc3c(N4CCOC[C@H]4C)nc(N4CCOC[C@H]4C)nc3n2)cc1CO` the Potency was 0.0264 µM (active).
In the case of `COc1cc(Nc2ncc3c(n2)-c2ccc(Cl)cc2C(c2c(F)cccc2OC)=NC3)ccc1C(=O)O`, the Potency is reported as 0.0743 µM (active).
In the case of `CC(C)(C)NCC(O)c1ccc(O)c(CO)c1` (stereo not given), the “viability” value is reported as 124%.
For `Cn1cnc2c(F)c(Nc3ccc(Br)cc3Cl)c(C(=O)NOCCO)cc21`, the Potency was 2.64 µM (active).
